Laboratory results published in PubChem BioAssay (NCATS).
Where “and” joins values, the source holds several entries; their conditions need not be identical. Equal values may be shown once. Inconclusive results are not listed. A number with no mark means an inactive call. Calls of active or inactive are those of the source. Calls come from the whole dose curve; as a rule, active = well fitted inhibition curve with a large enough effect; inconclusive = small, poorly fitted or top-dose-only effect; inactive = no such curve, though single readings can be large or run the other way.

These compounds were tested against Furin (Homo sapiens) (UniProt P09958) (assay: Furin counterscreen qHTS for Zika virus inhibitors (AID 1347149; note: nearly all actives have a fitted effect of over 70% in size;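 for activity change, negative = inhibition: fluorescence gain from furin cutting a BOC-RVRR-AMC peptide substrate over 15 min; top concentration of the series differs between compounds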)). Settings: furin enzymatic counterscreen, fluorogenic substrate; series mostly up to 57.5 µM; activity change, negative = inhibition: at the top concentration.
Sequence of Furin (Homo sapiens) (P09958 whole entry, looked up): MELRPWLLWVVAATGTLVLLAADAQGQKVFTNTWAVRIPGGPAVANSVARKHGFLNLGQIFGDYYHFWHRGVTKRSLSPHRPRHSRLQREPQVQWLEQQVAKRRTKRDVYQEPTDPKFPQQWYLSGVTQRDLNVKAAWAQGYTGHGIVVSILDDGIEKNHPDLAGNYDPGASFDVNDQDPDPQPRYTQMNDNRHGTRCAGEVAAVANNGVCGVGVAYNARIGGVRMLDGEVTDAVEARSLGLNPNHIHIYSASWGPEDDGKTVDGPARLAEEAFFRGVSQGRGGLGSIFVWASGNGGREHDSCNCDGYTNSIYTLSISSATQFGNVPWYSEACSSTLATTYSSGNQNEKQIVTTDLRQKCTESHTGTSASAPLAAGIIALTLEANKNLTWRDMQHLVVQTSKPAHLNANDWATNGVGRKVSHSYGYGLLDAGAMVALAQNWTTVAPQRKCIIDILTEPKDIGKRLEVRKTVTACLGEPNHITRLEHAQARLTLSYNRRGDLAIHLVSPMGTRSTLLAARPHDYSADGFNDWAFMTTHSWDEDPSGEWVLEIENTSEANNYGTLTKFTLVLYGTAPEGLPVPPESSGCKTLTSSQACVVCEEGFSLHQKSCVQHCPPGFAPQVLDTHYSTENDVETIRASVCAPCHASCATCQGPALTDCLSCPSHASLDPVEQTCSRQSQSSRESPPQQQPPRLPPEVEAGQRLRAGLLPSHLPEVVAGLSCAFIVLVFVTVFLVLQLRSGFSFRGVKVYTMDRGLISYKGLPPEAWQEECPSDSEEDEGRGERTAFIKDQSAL
Source text: Avindra Nath, Ph.D., National Institute of Neurological Disorders and Stroke (NINDS), Bethesda, MD
Radhakrishnan Padmanabhan, Ph.D., Georgetown University (GU), Washington D.C.
Zika Virus causes congenital defects, including microcephaly and is associated with Guillain-Barre syndrome, eningoencephalitis and myelitis in infected adult. […] Using a target-based approach, we hope to establish a screening paradigm to uncover novel, cell-active NS2B-NS3 protease (Zika Virus) specific inhibitors from NCATS' collection of small molecules using qHTS.
Four assay panel was created to identify potential Zika Virus inhibitors. Namely, (1) GU unlinked NS2B-NS3 AMC tagged protease qHTS, (2) GU unlinked NS2B-NS3 Rhodamine tagged protease qHTS, (3) NINDS linked NS2B-NS3 AMC tagged protease qHTS, (4) NINDS linked NS2B-NS3 Rhodamine tagged protease qHTS. Active compounds were re-acquired and re-screened to confirm inhibition. Inhibitors were further screened against various confirmatory and counterscreens in dose response format.
Early Translation Branch (ETB)
National Center for Advancing Translational Sciences (NCATS), Rockville, MD
National Institute of Health (NIH), Bethesda, Maryland
1536-well Furin BOC-RVRR-AMC Protocol:
Human recombinant Furin Serine Protease was purchased from Peprotech (catalog #450-47; full length; Rocky Hill, NJ). Briefly, 3 microL of enzyme (final concentrations of 5 nM), in assay buffer (100 mM HEPES pH 7.0, 1 mM CaCl2 with 0.01% Triton X-100) were dispensed into a 1,536-well solid-bottom black plate (Greiner Bio One, Monroe, NC). Twenty-three nL of compounds (final concentration range 7.28 nM to 114 microM) or control Furin Inhibitor I (Dec-RVKR-CMK; final concentration range 0.248 nM to 8.12 microM) were transferred via Wako Pin-tool (Wako Automation, Richmond, VA). Samples were incubated (RT, protected from light) for 15 minutes followed by a 1 microL substrate addition of BOC-RVRR-AMC (final concentration of 2 microM; Km = ~15 muM90). Plates were then read immediately on a ViewLux High-throughput CCD imager (PerkinElmer, Waltham, MA) equipped with standard UV fluorescence optics (340(30) nm excitation, 450(20) nm emission), then incubated (37C, protected from light) for 15 or 30 minutes (~9% conversion). The change in fluorescence intensity over the 15-minute reaction period was normalized against no-inhibitor and no-enzyme controls and the resulting percent inhibition data were fitted to a 4-parameter Hill equation. Furin Inhibitor I was used as intraplate control.
Potency is the fitted concentration of half-maximal effect.

Row | Compound | Potency | activity change, negative = inhibition
1 | NC(=O)c1cccc2[nH]c(-c3ccc([C@H]4CCCN4)cc3F)nc12 | 21.5 µM (active) | –
2 | CC=CCC(C)C(O)C1C(=O)NC(CC)C(=O)N(C)CC(=O)N(C)C(CC(C)C)C(=O)NC(C(C)C)C(=O)N(C)C(CC(C)C)C(=O)NC(C)C(=O)NC(C)C(=O)N(C)C(CC(C)C)C(=O)N(C)C(CC(C)C)C(=O)N(C)C(C(C)C)C(=O)N1C (stereo not drawn) | 0.0152 µM (active) | –
3 | CC1CCC(C(=O)N(c2cc(C#CC(C)(C)C)sc2C(=O)O)C2CCC(O)CC2)CC1 (stereo not drawn) | – | 0.33%
4 | C[C@H](NC(=O)C(=O)Nc1ccccc1C(C)(C)C)C(=O)N[C@@H](CC(=O)O)C(=O)COc1c(F)c(F)cc(F)c1F | – | -1.65%
5 | O=c1c(O)c(-c2ccc(O)cc2)oc2cc(O)cc(O)c12 | – | 7.29%
6 | O=C(O)c1c(Cl)c(Cl)c(Cl)c(Cl)c1-c1c2cc(I)c(=O)c(I)c-2oc2c(I)c(O)c(I)cc12 | – | 3.93% [at 114 µM]
7 | COc1ccc2cc(-c3nc(-c4ccc(S(C)=O)cc4)[nH]c3-c3ccncc3)ccc2c1 (stereo not drawn) | 3.83 µM (active) | –
8 | CC(=O)Nc1ccc([C@H](C)C(=O)Nc2ncc(C(C)C)s2)cc1 | – | -1.5%
9 | Cc1cc(OCCCc2c(C(=O)O)n(Cc3cccnc3)c3c(-c4c(COc5ccc(N6CCN([S+](C)(=O)[O-])CC6)cc5)nn(C)c4C)cccc23)cc(C)c1Cl | 21.5 µM (active) | –
10 | CS(=O)c1ccc(-c2nc(-c3ccc(F)cc3)c(-c3ccncc3)[nH]2)cc1 (stereo not drawn) | 24.1 µM (active) and 21.5 µM (active) | –
11 | Cc1ccn(-c2ccc(-c3ncco3)cc2)c(=O)c1-c1ccc2nc(N)ncc2c1 | 21.5 µM (active) | –
12 | CC1(C)CCC(CN2CCN(c3ccc(C(=O)NS(=O)(=O)c4ccc(NCC5CCOCC5)c([N+](=O)[O-])c4)c(Oc4cnc5[nH]ccc5c4)c3)CC2)=C(c2ccc(Cl)cc2)C1 | inactive | –
13 | NC(=O)c1ccc2nc(-c3ccc(Oc4ccc(Cl)cc4)cc3)[nH]c2c1 | 34 µM (active) | –
